# HSF1 inhib: HSF1 inhibition; NIH3T3-HGL HSE-luciferase, MG132-induced, luminescence 8 h; active compounds read low; activity change, negative = inhibition, % at 7.5 µM (by protocol); actives 0.77% (n = 300,000); AID 2098;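 active = more than half of replicate wells show activity change below -50%, luminescence cut by over half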;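 also: luciferase reports HSF-1 transcriptional activity via heat shock element; 0% = median of DMSO wells and -100% = zero luminescence signal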
# HSP90 inh: HSP90 refolding inhibition in rabbit reticulocyte lysate; luciferase refolding luminescence, 3 h; actives 0.91% (n = 290,000); inhibition, % at 5.6 µM;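 active = inhibition above the screen-wide mean plus 3 SD, computed separately per campaign, cut at about 16% in these data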;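 also: 0% = DMSO wells and 100% = 60 µM geldanamycin wells; inhibitors lower the luminescence because luciferase stays unfolded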
# PG9 Ab binder: PG9 antibody binding by small molecule; TR-FRET gp120-PG9 antibody binding; inhibition, % at 6.7 µM; actives 0.43% (n = 360,000); in the data active = inhibition above about 8.5%
# SMARCA2 act: increases SMARCA2 function in MMTV reporter cells | MG213 cells, MMTV-luciferase reporter, dexamethasone, overnight | activation, % at 9.1 µM | actives 1% (n = 370,000) | AID 652017; in the data active = activation above about 7.8%;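 also: 0% = vehicle wells and 100% = reference activator wells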
# GAA850 FXN act: frataxin GAA850 promoter activation | HEK293 lucGAA850 FXN promoter luciferase reporter, 24 h; percent of 10 µM SAHA response | activation, % at 6 µM | actives 0.56% (n = 360,000) | AID 540364;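 active = activation above the average of all compounds screened plus 3 SD, cutoff fixed separately per campaign, cut at about 7.5% in these data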;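 also: 0% = DMSO wells and 100% = 10 µM SAHA wells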
# AI-2 QS modul: modulators of Vibrio harveyi AI-2 quorum sensing system; activity change, % at 7.5 µM; Vibrio harveyi JMH597 AI-2 luminescence/OD600 ratio, 9 h; active compounds read low; strain lacks LuxN and CqsS sensors; 0 = neutral-control median; AID 2094; actives 0.4% (n = 300,000); in the data active = activity change below about -75%, passing the limit was not always enough;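 also: luminescence divided by OD600 gain over 9 h not by final OD600 alone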
# PG9 binder conf: PG9 antibody binding, confirmed; actives 90% (n = 1,500); inhibition, % at 6.7 µM; TR-FRET PG9 antibody binding, biochemical; shares compounds with PG9 Ab binder; in the data active = inhibition above about 9%
# PGV04 Ab binding: PGV04 control antibody binding, counter-screen; shares compounds with PG9 Ab binder; TR-FRET PGV04 antibody-gp120 binding, biochemical; inhibition, % at 6.7 µM; actives 95% (n = 1,500); in the data active = inhibition above about 9.5%
# PG9 binder DR: PG9 antibody binding, dose response. shares compounds with PG9 Ab binder. TR-FRET PG9 antibody-gp120 binding inhibition. IC50, µM. 95 tested, under 10 active. AID 651848; in the data active = IC50 below about 10 µM
# PGV04 binding DR: counter-screen for PG9 binders: binding to control antibody PGV04 | actives 20% (n = 95) | shares compounds with PG9 Ab binder | IC50, µM | TR-FRET binding to control antibody PGV04
# PG126 DR counter: counter-screen for PG9 binders: binding to control antibody PG126 | shares compounds with PG9 Ab binder | TR-FRET binding to antibody PG126, counterscreen | IC50, µM | actives 20% (n = 95)
# * marks the source's active call; other numbers are inactive results; i = inactive; / = no result shown. Only some compounds are listed: those with a hit (about 3.4% of all), similar ones and a draw of the others. Rule as the data show it, unless noted: active = IC50 below about 9 µM; inactive = the rest.
SMILES,HSF1 inhib,HSP90 inh,PG9 Ab binder,SMARCA2 act,GAA850 FXN act,AI-2 QS modul,PG9 binder conf,PGV04 Ab binding,others
Cc1ccc(N=Cc2ccc(O)cc2O)cc1F,/,-3,17*,-4,-3,46,11*,15*,
COc1ccc(Cl)cc1CC1(C)C(=O)Nc2c(Cl)cccc21 (stereo not drawn),/,/,0,-5,0,/,/,/,
CC(C)Cc1nnc(NC(=O)C2=COCCO2)s1,/,/,2,1,0,/,/,/,
COC(=O)c1sc(NC(=S)NNC(=O)c2c(Br)c(C)nn2C)c(C(=O)OC)c1C,9,-1,19*,1,1,64,7,10.0*,
COc1cccc(NC(=O)Nc2nc3ncccn3c2-c2ccc(C)cc2)c1,/,/,/,4,/,/,/,/,
CCOC(=O)N1CCC(NC(=O)c2cc(-c3ccc(OC)cc3)nc3ccccc23)CC1,4,0,9.5*,0,2,24,8,11*,
CCCCN(C)C(=O)c1ccc(Nc2nc(C(N)Cc3ccc(C(F)(F)F)cc3)cs2)nc1 (stereo not drawn),/,/,1,-4,0,/,/,/,
COc1ccc(C(=O)Nc2nnc(Cc3ccc(OC)c(OC)c3)s2)cc1,4,-4,9.5*,-4,0,20,11*,20*,
Cc1ccc2[nH]c3c(=S)nc[nH]c3c2c1,11,-4,72*,1,4,6,44*,21*,PG9 binder DR=>67;PGV04 binding DR=i;PG126 DR counter=i
CCc1ccc2[nH]c3nc(C)cc(C)c3c(=O)c2c1,17,-6,25*,3,5,36,16*,23*,
CCOC(=O)Nc1ccc2c(COC(=O)CNS(=O)(=O)c3cccc(Br)c3)cc(=O)oc2c1,12,8,39*,-3,2,1,32*,37*,
Cc1ccc(O)c(C2=Nc3ccccc3N=C(c3ccco3)C2)c1,2,-6,59*,-1,2,38,55*,69*,
CCOc1ccc(C2=Nn3c(nnc3-c3cccnc3)SC2)cc1,-2,0,-2,1,2,16,/,/,
CC(C)CC(=O)NC(=S)Nc1sc2c(c1C(N)=O)CCC2,19,-3,17*,1,3,7,26*,33*,
O=c1[nH]c2ccc(Cl)cc2c(O)c1Cc1ccccc1,-5,6,9.0*,-4,1,40,11*,14*,
CCOc1ccc(/C(O)=C2\C(=O)C(=O)N(c3ccccn3)C2c2ccccc2F)c(C)c1 (stereo not drawn),/,/,9.6*,2,0,/,22*,32*,
O=C(/C=C(\Nc1ccc(Cl)c(Cl)c1)c1ccccc1)c1ccccc1,/,/,-1,1,/,/,/,/,
O=C(Cc1ccccc1)N/N=C/c1cccs1,0,-3,0,0,-1,-19,/,/,
Cn1c(SCC(=O)N2CCc3ccccc32)nnc1-c1ccc(S(=O)(=O)N2CCCC2)cc1,1,2,9.5*,-1,0,13,17*,25*,
Cc1cc(C)cc(-n2c3ccc(NC(=O)Cc4cccc5ccccc45)cc3c(=O)n2C)c1,/,/,0,0,-2,/,/,/,
Cc1cc(Br)c2nc3c(c(C(=O)O)c2c1)CCCCC3,-3,-2,75*,-1,3,16,74*,88*,
COc1cccc(C(=O)Nc2nnc(-c3ccc(OC)cc3OC)s2)c1,9,2,31*,-1,0,17,31*,41*,
CN1CCCCC(NC(=O)c2ccc(F)c(F)c2)C1=O (stereo not drawn),/,/,-2,1,/,/,/,/,
